Screening results (PubChem)
A3G deaminase = blocks human APOBEC3G single-stranded DNA deamination; Q9HC16; recombinant A3G, ssDNA deamination FAM/TAMRA fluorescence; inhibition, % at 20 µM; 330,000 tested, 0.28% active;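 active = inhibition of at least 40% at 20 µM, with no more than 30% in the related APOBEC3A deaminase screen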;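 also: plate controls were DMSO wells with A3G for no effect and wells lacking A3G enzyme for full effect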
Target sequence (Q9HC16 whole entry, looked up): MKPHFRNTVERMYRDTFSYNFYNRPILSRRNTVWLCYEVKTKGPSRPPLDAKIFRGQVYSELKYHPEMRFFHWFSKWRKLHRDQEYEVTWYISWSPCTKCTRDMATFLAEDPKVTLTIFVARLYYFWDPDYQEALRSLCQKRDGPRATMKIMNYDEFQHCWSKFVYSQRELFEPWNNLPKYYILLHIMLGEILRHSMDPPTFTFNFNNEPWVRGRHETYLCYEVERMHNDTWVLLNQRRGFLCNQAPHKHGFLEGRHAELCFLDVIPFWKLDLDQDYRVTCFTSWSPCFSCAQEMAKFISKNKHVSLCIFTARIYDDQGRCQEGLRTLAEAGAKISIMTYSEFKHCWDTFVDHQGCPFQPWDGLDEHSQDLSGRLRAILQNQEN
CendR NRP1 mod = NRP-1/CendR interaction modulation | O14786 | FAM-RPARPAR peptide binding to NRP-1, fluorescence polarization | inhibition, % at 25 µM | 360,000 tested, 0.85% active | AID 602438;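 active = inhibition or corrected inhibition above about 18%, plus a signal ratio from 0.5 to 1.5, limit read from the data, passing the limit was not always enough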
A3A deaminase = human APOBEC3A DNA deaminase inhibition; inhibition, % at 20 µM; recombinant A3A, FAM/TAMRA ssDNA deamination fluorescence; 330,000 tested, 0.41% active; P31941;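 active = at least 40% inhibition at 20 µM here, with at most 30% in a related deaminase screen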;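 also: plate controls were A3A with DMSO for no effect and wells lacking A3A enzyme for full effect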
Target sequence (P31941 whole entry, looked up): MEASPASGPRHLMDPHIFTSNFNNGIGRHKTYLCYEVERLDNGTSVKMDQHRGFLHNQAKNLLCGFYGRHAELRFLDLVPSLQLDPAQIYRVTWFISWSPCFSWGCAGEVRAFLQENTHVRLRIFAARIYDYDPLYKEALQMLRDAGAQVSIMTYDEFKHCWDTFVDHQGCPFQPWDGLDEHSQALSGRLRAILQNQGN
CR mimetic SO = lowers age-related superoxide in aged yeast cells; superoxide response (% of plate mean), % at 10 µM; AID 2690; S. cerevisiae aged cells, superoxide DHE fluorescence; hits give low values; 330,000 tested, 0.18% active;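 active = superoxide response under a set limit, about three screen SD below normal, cut at about 65% in these data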;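 also: yeast aged for seven days with compound at 30 °C before DHE staining; 100% = average MFI of all compound-treated wells on the plate with controls excluded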
ALR H2O2 inh = blocks human ALR sulfhydryl oxidase activity; P55789; 290,000 tested, 3.8% active; inhibition, % (test concentration not listed); purified ALR, DTT oxidation, H2O2 HRP-luminol luminescence;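 active = mean replicate inhibition above about 79%, with every replicate also reaching it, limit read from the data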
M18AAP inhibitor = PfM18AAP enzyme inhibition; recombinant PfM18AAP, H-Glu-NHMec fluorogenic cleavage; inhibition, % at 7.35 µM; 290,000 tested, 1.2% active; AID 1822;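 active = inhibition above the campaign mean inhibition over all tested compounds plus 3 SD, cut at about 28% in these data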;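 also: 0% = plate median of test compound wells and 100% = 2 mM ZnCl2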
* marks the source's active call; other numbers are inactive results; . = no result shown. Sampled rows, rich in hits. Any-hit rate of the full collection: about 5.2%.

SMILES	A3G deaminase	CendR NRP1 mod	A3A deaminase	CR mimetic SO	ALR H2O2 inh	M18AAP inhibitor
Cc1cc(=O)[nH]c(SCCOc2cccc(C(F)(F)F)c2)n1	2	18	1	96	-22	-2
C=CCNc1nc(Cl)ncc1F	-9	-2	-3	102	-3	-11
CCc1ccc2nc3n[nH]c(N)c3cc2c1	-1	-7	2	106	90*	5
CN(C)/C=N/c1sc2c(c1C#N)CCC2	0	14	-1	95	87*	7
O=C(CNC(=O)c1ccccc1F)OCc1nc2ccccc2s1	-6	-16	-4	105	-2	11
C=CCn1c(N)c(C(=O)NCC2CCCO2)c2nc3ccccc3nc21 (stereo not given)	-1	15	-5	100	44	-1
Cc1cc(O)ccc1Nc1nc(-c2cccnc2)cs1	-1	9	-5	100	72	19
NC(=O)COc1ccccc1C1=NO[C@@](CC(=O)O)(C(=O)Nc2ccc3c(c2)OCCO3)C1	-7	-2	-2	104	.	5
CCOc1cc(CNS(=O)(=O)c2cn(C)cn2)cc(OCC)c1OCC	11	22*	-1	121	1	11
COc1ccc(NC2CCCN(C(=O)CN3C(=O)c4ccccc4C3=O)C2)cc1OC (stereo not given)	-3	3	-3	111	98*	7
Nc1cc(=O)[nH]c(SCC(=O)Nc2ccc(Cl)c(Cl)c2)n1	-5	-2	-2	96	-7	-12
CSc1nccn1CC(=O)Nc1ccc(F)cc1	-1	6	1	96	98*	4
Cn1nnnc1SCC(=O)c1ccco1	-12	19*	-3	101	39	3
c1ccc2c(CSc3ncnc4nc[nH]c34)cccc2c1	-3	10	0	117	98*	-6
Cc1cc(C)cc(N(CC(=O)Nc2ccccc2)C2=NC3CS(=O)(=O)CC3S2)c1 (stereo not given)	-2	-1	-1	91	98*	6
O=C(O)c1ccc2noc(-c3ccccc3)c2c1	2	-44	6	97	23	15
COc1ccc(/C=N/Nc2cc(C)nc3c(C)cccc23)cc1	0	-2	7	101	5	12
O=C(O)c1cc(N/N=C/c2ccc(-c3ccc(F)cc3)o2)ccc1Cl	-5	8	-1	116	98*	-7
COc1ccc2c(n1)Sc1nc3ccccc3nc1N2	.	143	.	59*	-27	8
O=C(NCC1CC1)Nc1cccs1	10	1	-2	91	99*	6
C=C(C)C(=O)Nc1ccc(NC(C)C)cc1	-7	0	-1	90	99*	5
CCCOc1ccc(C(=O)Nc2ccc(S(=O)(=O)Nc3cc(C)nc(C)n3)cc2)cc1	-3	7	7	62*	96*	2
Cn1c(CNc2ccc(F)cc2)nc2ccccc21	-8	-6	0	102	85*	-5
CCN(c1ccccc1)S(=O)(=O)c1ccc(C(=O)Nc2nnc(CSC)o2)cc1	5	-11	3	104	.	7
CN1CCN(CCCN2c3ccccc3Sc3ccc(Cl)cc32)CC1	-8	3	-2	91	99*	23
SMILES	A3G deaminase	CendR NRP1 mod	A3A deaminase	CR mimetic SO	ALR H2O2 inh	M18AAP inhibitor
O=C(Nc1ccc2nsnc2c1)c1ccc2c(c1)OCO2	-3	-1	1	78	-14	-7
CCC(CC)c1nnc(NC(=O)CCc2ccccc2)s1	-6	-7	-1	106	0	1
Cc1ccc(C(=O)CN2C(=O)C(=O)N(Cc3ccccc3)C2=O)cc1	-1	4	2	90	4	3
CCN(c1ccc(NC(=O)COC(=O)c2cccs2)cc1)C(C)C	-3	1	-3	95	99*	10
O=C(Nc1ccncc1)C1COc2ccccc2O1 (stereo not given)	-2	-4	-3	103	-3	6
O=C(CSc1nnc(CNC(=O)c2ccco2)o1)Nc1ccccc1	-6	4	-3	124	-2	3
CCCCCCCc1nc2sc3c(c2c(=O)n1N)CC(C)(C)OC3	-3	3	6	120	-7	-3
O=C(O)/C(=C\c1ccc(Cl)cc1)c1ccc(S(=O)(=O)N2CCCC2)s1	6	0	29	122	98*	.
Cc1c(CC(=O)NCCC(=O)O)c(=O)oc2cc3occ(-c4ccccc4)c3cc12	-7	0	-2	93	-5	1
COc1ccccc1C(=O)N1CCN(Cc2cccnc2)CC1	-7	-2	-1	91	-8	-13
COc1ccc(CNC(=O)CSc2nc3ccc(C)cc3[nH]2)cc1	-2	4	4	107	-2	-1
COC(=O)Cc1ccc(NC(=S)NCC(C)C)cc1	-6	-4	-3	98	-3	-4
COc1ccccc1NC(=O)CSCC(N)=O	-3	-4	-2	101	94*	-1
NC(=O)C1CC(=O)N(c2ccc(OCc3ccc([N+](=O)[O-])cc3)cc2)C1 (stereo not given)	-5	-12	0	93	-12	-16
COc1ccc(N2CCC(CNC(=O)Nc3cccc(OC)c3)C2)cc1 (stereo not given)	5	3	1	87	82*	15
CCn1cc(SCC(=O)NCC2CCCO2)c2ccccc21 (stereo not given)	3	-4	4	138	98*	.
CC(=O)N1c2ccc(S(=O)(=O)NCCC(=O)NCCc3ccc(Cl)cc3)cc2CC1C (stereo not given)	-1	10	0	106	-5	-5
NC(=O)c1ccc(NC(=O)CSc2nnc(-c3cccnc3)n2Cc2ccco2)cc1	-5	-17	1	126	97*	-18
CCOc1ccc(S(=O)(=O)NC2CCCCCC2)cc1	-8	-7	-5	112	.	-4
Cc1ccccc1CN1CCN(S(=O)(=O)c2cccc3nsnc23)CC1	-3	8	0	115	-48	-2
COC(=O)CCC(=O)OC1(C)C(=O)C=C2C=C(C3CC3)N(CCCCO)C=C2C1=O (stereo not given)	9	21*	1	91	.	.
O=Cc1c(N2CCN(c3ccccc3)CC2)nc2ccccn2c1=O	-4	-6	0	139	99*	-4
O=C(O)CN1C(=O)/C(=C/c2ccsc2)SC1=S	-9	3	-4	112	30	29*
CCCCn1cnc2cc(NCc3cccc(OC)c3O)ccc21	-6	-13	-4	103	33	21
